This is an account of results in paper PMC4336329 (PLoS ONE, 2015).

The whole screen tested about 310,000 compounds, of which about 14,000 (4.5%) showed an effect of 50% or more. The effect is printed as a negative number. The sample as a whole holds a higher share of strong results than the screen did.
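Also: peak tail current of the secondary pulse compared with the same well before compound.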

The test deals with human ether-à-go-go-related gene (hERG) potassium channel (human, UniProt Q12809). In words: primary screen, population patch clamp on CHO cells stably expressing hERG; higher = less effect of the substance.
Sequence of human ether-à-go-go-related gene (hERG) potassium channel (Q12809 whole entry, looked up): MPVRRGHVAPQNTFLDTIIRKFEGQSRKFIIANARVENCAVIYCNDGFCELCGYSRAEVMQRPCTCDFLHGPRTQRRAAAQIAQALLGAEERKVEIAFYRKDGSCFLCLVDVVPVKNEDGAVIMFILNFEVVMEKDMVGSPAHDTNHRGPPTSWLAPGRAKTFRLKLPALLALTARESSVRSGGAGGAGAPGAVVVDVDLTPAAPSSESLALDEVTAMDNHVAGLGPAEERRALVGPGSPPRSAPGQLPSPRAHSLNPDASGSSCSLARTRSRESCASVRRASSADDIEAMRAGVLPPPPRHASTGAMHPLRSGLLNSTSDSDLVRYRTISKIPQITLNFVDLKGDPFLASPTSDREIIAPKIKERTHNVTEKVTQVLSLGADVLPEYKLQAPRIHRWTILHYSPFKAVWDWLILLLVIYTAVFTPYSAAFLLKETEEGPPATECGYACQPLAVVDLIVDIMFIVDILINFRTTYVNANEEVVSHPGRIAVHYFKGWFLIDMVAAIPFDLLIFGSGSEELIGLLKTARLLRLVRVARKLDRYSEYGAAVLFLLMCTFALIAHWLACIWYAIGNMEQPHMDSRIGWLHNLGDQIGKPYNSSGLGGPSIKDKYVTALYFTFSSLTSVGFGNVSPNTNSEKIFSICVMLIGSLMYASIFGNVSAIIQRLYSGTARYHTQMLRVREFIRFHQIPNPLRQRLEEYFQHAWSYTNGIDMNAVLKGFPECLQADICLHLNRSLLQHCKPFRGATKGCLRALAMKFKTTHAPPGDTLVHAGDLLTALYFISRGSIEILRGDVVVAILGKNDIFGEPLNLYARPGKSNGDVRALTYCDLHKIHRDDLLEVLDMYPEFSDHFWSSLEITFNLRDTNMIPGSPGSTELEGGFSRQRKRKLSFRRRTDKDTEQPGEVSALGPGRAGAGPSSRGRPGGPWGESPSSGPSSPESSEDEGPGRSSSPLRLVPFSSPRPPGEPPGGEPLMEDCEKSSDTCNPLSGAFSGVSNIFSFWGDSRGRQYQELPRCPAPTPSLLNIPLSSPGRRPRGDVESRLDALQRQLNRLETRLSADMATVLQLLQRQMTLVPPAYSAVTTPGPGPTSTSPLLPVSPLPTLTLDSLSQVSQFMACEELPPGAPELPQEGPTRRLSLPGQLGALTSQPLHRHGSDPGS
Regarding `CCCNC(=O)NC(C(=O)OC)C12CC3CC(CC(C3)C1)C2` (centres unmarked), the “hERG current change (%, negative = inhibition) at 10uM” value is reported as -10.8%.
The value for `CCC(CC)C(=O)Nc1cc(C(=O)NCCc2ccccc2)ccc1Cl` was -8.24%; that for `CN(C)CCCN(C(=O)c1ccc(S(=O)(=O)N(C)C)cc1)c1nc2ccc(F)cc2s1.Cl` was -32.9%; that for `CCCCNc1c(-c2ccc(OC)c(SC3CCCCC3)c2)nc2cnccn12.O=C(O)C(F)(F)F` was -14.4%.
Next, `O=C(COC(=O)c1cc(S(=O)(=O)NCc2ccccc2)ccc1O)c1cc2ccccc2o1`: 11.9%; `Cc1ccc2c(cnn2C(=O)CCCC(=O)NCc2ccc(F)cc2)c1`: -9.47%.
Next, `CC(C)Oc1ccc(C(=O)Nc2c3c(nn2-c2ccccc2)CS(=O)(=O)C3)cc1`: -65.9%; `Cc1ccc(S(=O)(=O)N/N=C/c2ccc(OCC(=O)Nc3ccccc3Cl)cc2)cc1`: 1.73%; `Nc1nc(NC(=O)/C=C/c2ccc(F)cc2)nn1-c1ccccc1`: -53.4%.
Consider `Cc1cc2c(c(N)n1)c(=O)oc1ccccc12`, for which the “hERG current change (%, negative = inhibition) at 10uM” value amounted to 13.9%.
The value for `CCn1ccnc1CN1CCCC(C(=O)c2cccc(C(F)(F)F)c2)C1` (centres unmarked) was -31.1%.
The value for `COC(=O)C(C(=O)OC)C(C[N+](=O)[O-])c1ccc(OC)cc1` (centres unmarked) was -6.91%; that for `CCOc1ccc(C(C)NC(=O)c2ccc3c(c2)NC(=O)C(C)S3)cc1OCC` (centres unmarked) was 1.73%; that for `O=C(O)C(=O)O.O=[N+]([O-])c1ccc(S(=O)(=O)N(CCCN2CCOCC2)Cc2cccs2)cc1` was -70.6%.
Next, `CC(Oc1ccc(Br)cc1)C(=O)Nc1cc(S(=O)(=O)N2CCOCC2)ccc1N1CCCC1` (centres unmarked): -5.62%; `O=C(CN1CCN(Cc2ccc(Cl)cc2)C1=O)NCCCN1CCN(c2ccc(F)cc2)CC1`: -81%; `CCN(CC)S(=O)(=O)c1cccc(-c2n[nH]c(=S)n2CC(C)C)c1`: 6.22%.
Turning to `O=C(NCc1ccc(OC(F)(F)F)cc1)c1cc(-c2ccccc2)nn1CC1CC(c2cccnc2)=NO1` (centres unmarked), the “hERG current change (%, negative = inhibition) at 10uM” value is on record as -57.4%.
In the case of `CC(/C=N/NC(=O)c1ccccc1F)=C\c1ccccc1`, the “hERG current change (%, negative = inhibition) at 10uM” value is recorded as 12.7%.
The value for `Cc1cccc(-n2nc3c([n+]2[O-])CCc2nonc2-3)c1C` was 11.4%.
The value for `O=CN1CCN(C(=O)c2ccc([N+](=O)[O-])cc2)CC1` was -22.3%; that for `Cc1ccccc1NC(=O)c1cccc(Cn2cc(Br)c([N+](=O)[O-])n2)c1` was -3.63%; that for `Cc1ccc2nc(CSc3nnc(Cc4cccs4)n3C3CCCCC3)cc(=O)n2c1` was -15.6%.
The value for `COCCCN1C2=C(C(=O)CC(C)(C)C2)C(c2ccc(O)c(OC)c2)C2=C1CC(C)(C)CC2=O` was 11.2%; that for `Cc1ccccc1CN1CCNCC1.Cl` was 14%.
On to `CC1CC(C)CN(CCCNC(=O)c2ccc3nc(N4CCOCC4)sc3c2)C1` (centres unmarked), for which the “hERG current change (%, negative = inhibition) at 10uM” value was -19.5%.
As for `Cc1nnc(Nc2ccc(O)cc2)[nH]c1=O`, the “hERG current change (%, negative = inhibition) at 10uM” value is given as 27.7%.
As for `Nc1ncncc1-c1ccc([N+](=O)[O-])cc1`, the “hERG current change (%, negative = inhibition) at 10uM” value is reported as -9.28%.
Next, `CN1C(=O)/C(=C/c2cccc(Cl)c2)Sc2ccc(C(=O)N3CCOCC3)cc21`: -50.3%; `O=C(Cn1cnc2c(nnn2Cc2ccccc2F)c1=O)NCC1CCCO1` (centres unmarked): -3.88%.
Next, `CC(OC(=O)c1ccc(O)cc1)C(=O)Nc1nc(-c2ccccc2)cs1` (centres unmarked): -17.8%.
The value for `O=C(O)CN(c1ccccn1)S(=O)(=O)c1ccccc1` was -8.38%.
Regarding `COc1cc(C(=O)ON=C2C(C)=CC(=O)C=C2C)cc(OC)c1OC`, the “hERG current change (%, negative = inhibition) at 10uM” value is -11.9%.
The value for `Cc1ccc(Cn2c(SCC(=O)NCC3CCCO3)nc3c2c(=O)n(C)c(=O)n3C)cc1` (centres unmarked) was -28.4%.
Next, `Cc1ccc(NC(=O)c2ccn(C)n2)c(Br)c1`: 0.15%.
The value for `CC(=O)NC(Cc1ccc(F)cc1)C(=O)NC1CCN(c2nnnn2-c2ccccc2)CC1` (centres unmarked) was -41%; that for `Cc1ccc(-c2cc(=O)c3ccccc3[nH]2)cc1` was 13.6%; that for `Cn1c(SCC(=O)NC2CC2)nnc1-c1ccco1` was 9.16%.
With `CC(C)c1ccc(NC(=O)C2CSC3(C)CCC(=O)N23)cc1` (centres unmarked), the “hERG current change (%, negative = inhibition) at 10uM” value is reported as 2.4%.
The value for `O=c1[nH]n(-c2ccc([N+](=O)[O-])cc2)c(=O)c2ccccc12` was 5.47%; that for `O=C(NCCCn1ccnc1)c1nn2c(C(F)(F)F)cc(-c3ccc(Br)cc3)nc2c1Cl` was -65.7%.
The value for `COc1cc(CNCCc2ccccc2)ccc1OCc1ccc(Cl)nc1.Cl` was -39.5%; that for `O=C(NC(=S)Nc1ccccn1)c1ccc([N+](=O)[O-])cc1` was -11.9%; that for `Cl.OC1(CN2CCOCC2)C2CC3CC(C2)CC1C3` (centres unmarked) was 11%.
For the compound `CC(C)(C)NC(=S)NNC(=O)c1ccncc1`, the “hERG current change (%, negative = inhibition) at 10uM” value is listed as 15.4%.
The value for `O=C(Nc1ncc2c(n1)CC(c1cccc(Cl)c1)CC2=O)c1ccco1` (centres unmarked) was -39%.
Next, `Cc1ccccc1OCc1nc(-c2ccc(NC(=O)c3ccco3)cc2)no1`: 5.41%; `CCc1ccccc1NC(=S)NC1CC2CCCC(C1)N2Cc1cccs1` (centres unmarked): -4.03%; `Cc1ccc2nc(N(CCCN(C)C)C(=O)c3ccc4c(c3)CCCC4)sc2c1.Cl`: -71.5%.
Next, `Cc1cc(Nc2ccccc2)c2c([N+](=O)[O-])cc(C)c(C)c2n1`: -9.29%; `COc1ccc(CNc2nc3ccccc3n2C(C)C)cc1`: -18.7%; `CCn1c2ccccc2c2cc(NC(=O)c3cccc(OC)c3)ccc21`: 13.9%.
For the compound `Cc1cc[n+](CC(=O)c2ccc3c(c2)OCCO3)cc1.[Br-]`, the “hERG current change (%, negative = inhibition) at 10uM” value is -22.2%.
Next, `CCCC1(CCC)C(=O)NC(=NCc2ccccc2)NC1=O`: 12.7%; `CCc1ccc(NC(=O)CSc2ccc(-c3ccco3)nn2)cc1`: -16.6%; `CSc1ccc(CN2CCC(n3nccc3NC(=O)c3ccccc3C)CC2)cc1`: -75%.
Next, `O=C(Nc1cc(-c2ccccc2)sc1C(=O)O)c1cccc(F)c1`: 33.5%; `Cc1ccc(NC(=O)C2CCCN(C3=NS(=O)(=O)c4ccccc43)C2)c(O)c1` (centres unmarked): -33.6%.
Next, `COc1cc2ccccc2cc1C(=O)Nc1nnc(-c2ccncc2)o1`: -52.3%.
Take `CCOC(=O)C1CCN(S(=O)(=O)c2cc3c(cc2C)NC(=O)CO3)CC1`: the “hERG current change (%, negative = inhibition) at 10uM” value is reported as -54.9%.
As to `Cc1ccc(OCCCCN2CCC(C)CC2)c(Br)c1.O=C(O)C(=O)O`, the “hERG current change (%, negative = inhibition) at 10uM” value was -63.1%.
Next, `CCOc1ccc(N(C(C)C(=O)NCc2ccco2)S(C)(=O)=O)cc1` (centres unmarked): -2.31%; `Clc1nc2sccn2c1/C=N/n1cnc2ccccc21`: -10%.
Next, `CCC(C)c1ccccc1NC(=O)CN1CCN(C/C=C/c2ccccc2)CC1` (centres unmarked): -60.4%; `COc1ccc(CCNC(=O)c2ccc(CN3CCC(Cc4ccccc4)CC3)cc2)cc1`: -15.6%; `CC1=NNC(=O)/C1=C\c1cn(-c2ccccc2)nc1-c1ccc(Cl)cc1`: 3.69%.
The value for `O=C(C[n+]1ccccc1)Nc1nc2ccccc2s1.[Cl-]` was 0.223%.
As to `COCCCNC(=O)c1cc2c(=O)n3cccc(C)c3nc2n(C(C)C)c1=N`, the “hERG current change (%, negative = inhibition) at 10uM” value was -65.5%.
The value for `CC12CCC(=O)N1C(C(=O)Nc1ccc(SC(F)F)cc1)CS2` (centres unmarked) was -57.6%; that for `Cc1ccsc1C1C(C#N)=C(N)Oc2n[nH]c(C)c21` (centres unmarked) was 18.7%; that for `CCOC(=O)C1CCN(c2c(NCc3ccc(C(=O)NCCOC)cc3)c(=O)c2=O)CC1` was -7.38%.
The value for `CCCc1nnc(NC(=O)c2cc(OC)cc(OC)c2)s1` was -4.25%; that for `O=C1CC(N2CCN(CCc3ccccn3)CC2)C(=O)N1c1ccc(Cl)cc1` (centres unmarked) was -67.4%.
Take `CCOC(=O)c1ccc(NC(=O)c2nc[nH]c2C(=O)N2CCN(c3ccccc3)CC2)cc1`: the “hERG current change (%, negative = inhibition) at 10uM” value is 3.29%.
The value for `CC(=O)c1ccc(OC(=O)Cc2cccc3ccccc23)cc1` was 3.13%; that for `Cc1ccc(SCC(=O)OC(C)C(=O)NCc2ccccc2)cc1` (centres unmarked) was -1.8%.
The value for `CC(=O)c1c(C)[nH]c(C(=O)CN2CCN(S(=O)(=O)c3ccccc3[N+](=O)[O-])CC2)c1C` was -6.62%; that for `COC(=O)c1cc(-c2ccc(Cl)cc2Cl)n[nH]1` was 14.1%; that for `Cc1ccc(S(=O)(=O)c2cc3c(=O)n4ccccc4nc3n(C3CCCCC3)c2=N)cc1` was -5.93%.
Next, `Cc1ccc(OCCNC(=O)/C=C/c2ccccc2)cc1C`: -8.32%.
With `Cc1ccccc1NC(=O)NC1(C(=O)N2CCCC2)CCCCC1`, the “hERG current change (%, negative = inhibition) at 10uM” value is 9.33%.
Next, `Nc1c(N(CCC2=CCCCC2)C(=O)COc2ccc(F)cc2)c(=O)[nH]c(=O)n1Cc1ccccc1`: -6.12%.
The value for `O=C(NCCCn1ccnc1)c1cc(-c2ccc(Br)cc2)on1` was -51.6%.
